Screens from PubChem.
SW480 rereplic: DNA re-replication induction in SW480 cells; Potency, µM (series often up to 46.1 µM), actives largely listed as activators; 340,000 tested, 1.8% active; SW480 DNA re-replication, Hoechst DNA content imaging, 48 h; further: nearly all actives have a fitted effect of over 55% in size
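SW480 cells exposed to compounds for 48 hr at 37 C, 5% CO2, then Hoechst-stained 40 min. Nuclear DNA content imaged by fluorescence scanning (405 nm excitation, 500-530 nm emission); re-replication scored as increased high-intensity nuclei.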
MCF10A rereplic: inducers of DNA re-replication in MCF 10A breast cells | MCF 10A DNA re-replication, Hoechst nuclear intensity, 48 h | Potency, µM (top dose mostly 46.1 µM), usual class: activators | 350,000 tested, 2.9% active | AID 624296; further: nearly all actives have a fitted effect of over 50% in size
ELG1 DNA repair: blocks ELG1-dependent DNA repair in HEK293T cells; Potency, µM (highest dose often 46.1 µM), usual class: inhibitors; 330,000 tested, 2.3% active; AID 504467; HEK293T ELG1-luciferase reporter, luminescence, 16 h; DNA damage induced by 5-fluorouridine; further: nearly all actives have a fitted effect of over 55% in size
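Quantitative HTS, concentration-response format. 2,000 cells/well co-treated with 5-fluorouridine and compound, 16 hr in 5% CO2 at 37 °C; ONE-Glo luminescence read after 30 min.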
KB-V1 MDR tox: KB-V1 MDR subline cytotoxicity. Potency, µM (top dose mostly 46.1 µM), hits mostly cytotoxic. KB-V1 MDR cells viability, CellTiter-Glo, 72 h. 400,000 tested, 3.4% active. AID 1347076; further: nearly all actives have a fitted effect of over 60% in size
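Drug-selected KB-V1 cells, grown in DMEM lacking phenol red with 10% FBS, receive compound titrations; after three days at 37 degrees C, surviving cell ATP is quantified by CellTiter-Glo luminescence and responses normalized and curve-fitted.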
KB-3-1 cytotox: KB-3-1 parental cell cytotoxicity; KB-3-1 viability, CellTiter-Glo ATP luminescence, 72 h; Potency, µM (top dose mostly 46.1 µM), actives largely listed as cytotoxic; 400,000 tested, 1.4% active; AID 1347075; further: nearly all actives have a fitted effect of over 60% in size
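Cells are dispensed, compounds pinned in, plates held at 37 °C for 72 h, then CellTiter-Glo is added and luminescence read after 10 minutes. Cell line: parental KB-3-1 in phenol-red-free DMEM, 10% FBS.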
Numbers stand for hits; . = inactive; ? = inconclusive; / = not tested or not shown; ! = repeats disagree; [ ] = another dose, or the depositor's remark. The list is not random: actives were taken first. Their share in the collection is about 8.2%. The call rests on the fitted dose curve; in most records, active means well fitted curve in the direction sought with a large enough effect; inconclusive means small, poorly fitted or top-dose-only effect, or another doubt; inactive means no such curve, though single readings can be large; an effect the other way counts as inactive or inconclusive.

SMILES | SW480 rereplic | MCF10A rereplic | ELG1 DNA repair | KB-V1 MDR tox | KB-3-1 cytotox
COc1ccc(N(Cc2ccccc2)C(=O)c2ccccc2[N+](=O)[O-])cc1 | . | . | ? | 15µM | ?
O=C(OCC(=O)N1CCN(C(=O)c2ccco2)CC1)c1ccccc1C(=O)c1ccccc1 | . | . | . | . | .
COC(=O)c1ccc(/C=C/C(=O)OCC(=O)Nc2cc(C)on2)cc1 | . | . | . | . | .
Cc1ccc(-n2c(N)c(S(=O)(=O)c3ccccc3)c3nc4ccccc4nc32)cc1 | . | . | . | . | .
Cc1cc(=O)n(Cc2c(F)cccc2Cl)c2c1c(C)nn2-c1cccc(F)c1 | / | / | / | . | .
O=C(O)c1ccc(Nc2nc(-c3ccccc3)nc3ccccc23)cc1 | . | . | . | . | .
COc1cc(/C=C2\SC(N3CCc4ccccc4C3)=NC2=O)cc(OC)c1OC | . | ? | 18µM | 2.3µM | ?
O=C1N2CCCCC1(Sc1ccccc1)CCC2 (stereo not drawn) | / | / | / | . | .
CC(=O)Nc1cccc(NC(=O)c2cc(-c3cccnc3)nc3ccc(Cl)cc23)c1 | . | ? | 20.6µM | . | .
CC1C(=O)N2CCCc3cc(NC(=O)C(=O)NCc4cccnc4)cc1c32 (stereo not drawn) | . | . | ? | . | .
COc1ccc(OC)c(NC(=O)c2c3c(nc4ccccc24)CCC3)c1 | . | . | . | 6.5µM | .
Cc1ccc(C)c(Nc2c([N+](=O)[O-])c(=O)oc3ccccc23)c1 | ? | ? | 20.6µM | ? | .
Cc1cccc(-n2ncc3c(NCc4ccco4)ncnc32)c1 | ? | 16.4µM | ? | . | ?
O=C1CCC/C=C/C[C@H](CC(=O)N(CCO)Cc2ccccc2)C(=O)N[C@@H](Cc2ccccc2)CO1 | . | . | . | . | .
COc1ccc2c(c1)sc1ncc(C(=O)NCc3ccc(OC(C)C)cc3)c(=O)n12 | / | / | / | . | .
C[C@H](Cc1ccc(O)c(O)c1)[C@@H](C)Cc1ccc(O)c(O)c1 | / | / | / | . | .
CN(C)C(CNC(=O)CCNS(=O)(=O)c1ccccc1C(F)(F)F)c1ccccc1 (stereo not drawn) | . | . | . | . | .
CC1CN(S(=O)(=O)c2ccc(C(=O)Nc3nnc(-c4ccc5c(c4)CCCC5)o3)cc2)CC(C)O1 (stereo not drawn) | . | . | 2.59µM | . | ?
C[C@H](CO)N1C[C@H](C)[C@@H](CN(C)C(=O)Nc2ccc(F)cc2)Oc2cc(Br)ccc2S1(=O)=O | / | / | / | . | .
CCOc1ccc(S(=O)(=O)N(C)CCO)cc1-c1nc2c(C(C)(C)C)nn(C)c2c(=O)[nH]1 | . | . | ? | 10µM | ?
O=c1ccc(Oc2nc(N3CCOCC3)nc(N3CCOCC3)n2)nn1-c1ccccc1 | . | . | 13µM | . | .
CN(C)CCCC(=O)c1ccc2c(c1)OCO2 | .[9.22 µM] | . | . | ? | .
CC(C)c1ccc(/C=N/n2c(COc3ccccc3)n[nH]c2=S)cc1 | . | 20.6µM | . | ? | .
Cc1ccc(C)c(NS(=O)(=O)c2ccc3oc(=O)c4ncn(C)c4c3c2)c1 | / | / | / | . | .
COc1ccc(C2CC(c3ccccc3)=NN2c2ccc(S(N)(=O)=O)cc2)cc1 (stereo not drawn) | 16µM | 0.58µM | . | ? | .
SMILES | SW480 rereplic | MCF10A rereplic | ELG1 DNA repair | KB-V1 MDR tox | KB-3-1 cytotox
Cc1ccc(C)c(OCC(O)CN2CCN(CCN3C(=O)c4cccc5cccc(c45)C3=O)CC2)c1 (stereo not drawn) | ? | ? | 18µM | ? | 16µM
O=C(O)CCC(=O)Nc1ccc2c(c1)Cc1cc(NC(=O)CCC(=O)O)ccc1-2 | . | . | . | . | .
Cc1cc(N/N=C/c2ccc3c(c2)OCO3)nc2ccccc12 | ? | 16µM | ? | . | .
Cc1ccc(NC(=O)CCC(=O)N2Cc3ccccc3Oc3ncccc32)cc1Cl | / | / | / | . | .
CCOC(=O)c1c(C)[nH]c(C(=O)OCC(=O)Nc2ccccc2)c1C | . | . | ? | . | .
COc1ccc(C(=O)COc2ccccc2C#N)cc1 | . | 16µM | ? | . | .
Cc1[nH]c2ccccc2c1/C=N/n1cnnc1 | . | . | ? | . | .
C[C@]12c3[nH]c4ccc(Cl)cc4c3CCN1C(=O)[C@@H](CC(=O)NCc1cccc(C(F)(F)F)c1)C[C@@H]2C(=O)N1CCCCC1 | ? | ? | 23µM | . | .
Cc1ccc(C)c(N2CCN(C(=O)c3ccc4nsnc4c3)CC2)c1 | 21µM | ? | ? | 8.2µM | 12µM
Cn1ncc2c(Nc3ccc4ccccc4c3)ncnc21 | 16.4µM | ? | ? | ? | .
